D1 antagonist: blocks dopamine activation of the human D1 receptor. AID 504652. 360,000 compounds, 3.2% hits. P21728. activity change, negative = inhibition, % at 10 µM. HEK293 TREx D1 cells, calcium flux, dopamine EC80; stronger effect = lower value; in the data active = activity change below about -30%
Target sequence (P21728 whole entry, looked up): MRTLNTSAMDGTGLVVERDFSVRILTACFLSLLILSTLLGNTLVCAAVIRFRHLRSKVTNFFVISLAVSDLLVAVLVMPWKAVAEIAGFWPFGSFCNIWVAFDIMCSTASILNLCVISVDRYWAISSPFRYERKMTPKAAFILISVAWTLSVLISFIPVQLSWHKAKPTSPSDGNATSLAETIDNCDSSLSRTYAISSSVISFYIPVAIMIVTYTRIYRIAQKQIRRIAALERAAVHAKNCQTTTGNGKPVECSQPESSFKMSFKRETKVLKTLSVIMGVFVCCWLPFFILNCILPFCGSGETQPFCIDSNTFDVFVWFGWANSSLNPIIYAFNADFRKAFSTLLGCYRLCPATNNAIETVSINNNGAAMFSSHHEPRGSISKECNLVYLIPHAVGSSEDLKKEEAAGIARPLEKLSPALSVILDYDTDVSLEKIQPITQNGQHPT
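Kinetic fluorescence of a calcium dye serves as the read-out. D1-expressing Hek293 Trex cells, induced overnight at 30 C, are exposed to compound for 180 s before an EC80 dopamine addition, then read 180 s further.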
D1 PAM: enhances dopamine response at the human D1 receptor | HEK293 TREx D1 cells, calcium flux, dopamine EC20 potentiation | potentiation, % at 10 µM | 360,000 compounds, 0.036% hits | AID 504651; in the data active = potentiation above about 30%
D3 ag: agonists of human D3 dopamine receptor; P35462; D3R DiscoveRx beta-arrestin cells, luminescence, 90 min; max activation, %; 410,000 compounds, 0.58% hits; AID 652048; in the data active = max activation above about 30%
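Cells at 1500/well, incubated overnight, then treated with pinned compounds (dopamine as control) for 90 min at 37 degrees C. DiscoveRx reagent added for 30 - 60 minutes at room temperature; luminescence read.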
D1 ag: agonists of human D1 dopamine receptor | P21728 | HEK293 T-REx D1 cells, calcium flux, agonist mode | activation, % at 2 µM | 360,000 compounds, 1% hits; in the data active = activation above about 30%
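Tetracycline-induced HEK293 TREx D1 cells, force-coupled to calcium signalling, were dye-loaded with a no-wash calcium kit. Compound was pin-added after a 10 s baseline. Fluorescence was read kinetically at 1 cycle/s for 180 s, with calcium rises flagged as agonism.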
DRD3 antagonist: antagonists of human D3 dopamine receptor; max response, negative = inhibition, %; D3R cells, DiscoveRx beta-arrestin luminescence, antagonist mode; stronger effect = lower value; AID 652054; 360,000 compounds, 2.5% hits; in the data active = max response below about -50%; inconclusive = no clear call, values can overlap the other calls
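Cells plated overnight at 1500 cells/well, then exposed to library compounds with dopamine controls for 90 minutes at 37 degrees C. DiscoveRx reagent added for 30–60 minutes at room temperature; luminescence read, quantitative HTS format.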
Each line names hits and unclear results; the compound was inactive in the other large screens. A selection: hits, their analogues and other compounds. The true share with any hit is near 6.1%.

Fc1ccc(OCCCCCCN2CCCC2)cc1	none
Cc1ccccc1OCCC(=O)OCC(=O)NCCNC(=O)COC(=O)CCOc1ccccc1C	D1 antagonist -43
COc1ccc(NC(=O)C(=O)NCCc2sc(-c3ccc(Cl)cc3)nc2C)cc1	none (no result: DRD3 antagonist)
CN(C)CCN(Cc1ccco1)C(=O)c1oc2ccccc2c1NC(=O)c1cccc(F)c1	D1 ag 66 (no result: DRD3 antagonist)
O=C(CSc1c2c(nc3cc(Cl)ccc13)CCCC2)NCCN1CCOCC1	none
O=C(Nc1ccc(SC(F)F)cc1)c1cc(-c2ccc3c(c2)OCCO3)on1	none (no result: DRD3 antagonist)
O=C(C[n+]1cccc(CNC(=O)c2ccc(OC(F)F)cc2)c1)Nc1cccc(C(F)(F)F)c1	DRD3 antagonist -50.7
COCC(=O)N1CCCC(C)(C(=O)Nc2cccc(Oc3ccccc3)c2)C1 (stereo unspecified)	D3 ag 49.2 (no result: D1 antagonist, D1 PAM, D1 ag)
CCOc1ccccc1NC(=O)Cn1nnc2sc3c(c2c1=O)CCC(C(C)(C)C)C3 (stereo unspecified)	none (no result: DRD3 antagonist)
CCCCc1n[nH]c2c1/C(=N/OCC)CC(C)(C)C2	D1 PAM 34.6, D1 ag 61.9
CC(CN1CCN(C)CC1)OC(=O)c1ccc(F)cc1 (stereo unspecified)	none
Cn1cnc(S(=O)(=O)N2CCC(C(=O)NCc3ccc(F)cc3)CC2)c1	none (no result: DRD3 antagonist)
O=C(CN1CCN(c2ccccn2)CC1)N1c2ccccc2CCc2ccccc21	DRD3 antagonist -54
